Test results as given in PubChem BioAssay (EPA / NIEHS).
Records with an inconclusive call do not appear. Calls of active or inactive are those of the source. The calls were made as follows: active = hit-call score of the fitted dose curve at least 0.9, where 1 is the maximum; inconclusive = response in the unintended direction; inactive = score below 0.9.

Assay: Tanguay_ZF_120hpf_NC_legacy: (Legacy) Oregon State University Tanguay Lab 120 Hour Post-fertilization zebrafish Assay for Notochord and Tail Malformation (AID 2283656)
Description: Tanguay_ZF_120hpf_legacy is a whole embryo, multiplexed endpoint assay using zebrafish larvae exposed for 120 hours post fertilization on a 96-well plate.Tanguay_ZF_120hpf_NC_legacy is one of one assay component(s) measured or calculated from the Tanguay_ZF_120hpf_legacy assay. It is designed to make measurements of zebrafish development as detected with brightfield microscopy of developing zebrafish embryos.Data from the assay component Tanguay_ZF_120hpf_NC_legacy was analyzed into 1 assay endpoints. This assay endpoint, Tanguay_ZF_120hpf_NC_legacy, was analyzed in the positive analysis fitting direction relative to DMSO as the negative control and baseline of activity. Using a type of morphology reporter, gain-of-signal activity can be used to understand changes in developmentals as they relate to the whole embryo. To generalize the intended target to other relatable targets, this assay endpoint is annotated to the zebrafish development intended target family, where the subfamily is embryonic notochord morphogenesis.
Zebrafish husbandry: Tropical 5D wild-type adult zebrafish were housed in at an approximate density of 1000 per 100 gallon tank at the Sinnhuber Aquatic Research Laboratory, Oregon State University, Corvallis, OR. Each tank was kept at standard laboratory conditions of 28C on a 14-h light/10-h dark photoperiod in fish water consisting of reverse osmosis water supplemented with a commercially available salt (Instant Ocean). Spawning funnels were placed into the tanks the night prior, and embryos were collected and staged. To increase bioavailability, the chorion was enzymatically removed using pronase (63.6mg/ml, >/= 3.5U/mg, Sigma-Aldrich: P5147) at 4 hours post fertilization (hpf) using a custom automated dechorionator.Chemical exposures: Six hpf dechorionated embryos were placed 1 embryo per well in a 96-well plate prefilled with 90 ul of EM using automated embryo placement systems (AEPS). Ten microliters of each row of dilution plate 2 was added to 2 exposure plates. The final DMSO concentration used was 0.64% (vol/vol). Thirty-two embryos were also exposed to 5uM trimethyltin chloride (positive control). Plates were sealed to prevent evaporation and foil covered to reduce light exposure and kept in a 28C incubator. Embryos were statically exposed until 120 hpf. At 24 hpf, embryos were assessed for photomotor response using a custom photomotor response analysis tool (PRAT) and for developmental toxicity endpoints (MO24: mortality at 24 hpf, DP: developmental progression, SM: spontaneous movement, and NC: notochord distortion). At 120 hpf, locomotor activity was measured using Viewpoint Zebralab and assessed for 18 endpoints. Zebrafish acquisition and analysis program (ZAAP), a custom program designed to inventory, acquire, and manage zebrafish data, was used to collect developmental endpoints as either present or absent (i.e., binary responses were recorded). If mortality occurred for an embryo (at either 24 or 120 hpf), the non-mortality endpoints were not measured.

Structure (SMILES)	outcome	AC50
O=[N+]([O-])/N=C1\NCCN1Cc1ccc(Cl)nc1	inactive	
COP(=O)(OC)OC=C(Cl)Cl	inactive	
C[C@H]1[C@H](c2ccc(Cl)cc2)SC(=O)N1C(=O)NC1CCCCC1	inactive	
Clc1ccccc1-c1nnc(-c2ccccc2Cl)nn1	inactive	
CNC(=O)/C=C(\C)OP(=O)(OC)OC	inactive	
COc1nn(CSP(=S)(OC)OC)c(=O)s1	inactive	
CC(C)OC(=O)Nc1cccc(Cl)c1	inactive	
ClC1C(Cl)C(Cl)C(Cl)C(Cl)C1Cl (stereo unspecified)	inactive	
O=C(NC(=O)c1c(F)cccc1F)Nc1ccc(OC(F)(F)C(F)OC(F)(F)F)c(Cl)c1 (stereo unspecified)	inactive	
CC(C)(C)C(O)C(Oc1ccc(Cl)cc1)n1cncn1 (stereo unspecified)	inactive	
CC1(c2ccc(Oc3ccccc3)cc2)OC(=O)N(Nc2ccccc2)C1=O (stereo unspecified)	inactive	
O=S(=O)(O)C(F)(F)C(F)(F)C(F)(F)C(F)(F)C(F)(F)C(F)(F)C(F)(F)C(F)(F)F	inactive	
CNC(=O)Oc1ccccc1OC(C)C	inactive	
CCC(C)(NC(=O)c1cc(Cl)c(C)c(Cl)c1)C(=O)CCl (stereo unspecified)	inactive	
CN1CSC(=S)N(C)C1		6.95 µM (active)
O=C(Nc1ccccc1)Nc1cnns1	inactive	
CCCN(CCC)c1c([N+](=O)[O-])cc(C(F)(F)F)cc1[N+](=O)[O-]	inactive	
C#CCN1C(=O)COc2cc(F)c(N3C(=O)C4=C(CCCC4)C3=O)cc21	inactive	

Structure (SMILES)	outcome	AC50
Oc1ccc(Cl)cc1Cc1ccccc1	inactive	
COP(=S)(OC)Oc1ccc(SC)c(C)c1	inactive	
Oc1cc(Cl)ccc1Oc1ccc(Cl)cc1Cl	inactive	
O=C1c2ccccc2C(=O)N1SC(Cl)(Cl)Cl	inactive	
O=[N+]([O-])c1c(Cl)c(Cl)c(Cl)c(Cl)c1Cl	inactive	
O=C(O)CCCOc1ccc(Cl)cc1Cl	inactive	
CC[C@H](C)[C@H]1O[C@]2(C=C[C@@H]1C)C[C@@H]1C[C@@H](C/C=C(\C)[C@@H](O[C@H]3C[C@H](OC)[C@@H](O[C@H]4C[C@H](OC)[C@@H](O)[C@H](C)O4)[C@H](C)O3)[C@@H](C)/C=C/C=C3\CO[C@@H]4[C@H](O)C(C)=C[C@@H](C(=O)O1)[C@]34O)O2 (tested in a mixture with another compound)	inactive	
O=C(O)COc1ccc(Cl)cc1Cl	inactive	
CNC(=O)CSP(=S)(OC)OC	inactive	
CCN(CC)C(=O)SCc1ccc(Cl)cc1	inactive	
Cc1[nH]c(=O)n(C(C)(C)C)c(=O)c1Cl	inactive	
CCCN(CCOc1c(Cl)cc(Cl)cc1Cl)C(=O)n1ccnc1	inactive	
CCOCN(C(=O)CCl)c1c(C)cccc1CC	inactive	
N#Cc1c(Cl)c(Cl)c(Cl)c(C#N)c1Cl	inactive	
CCc1ccc(C(=O)NN(C(=O)c2cc(C)cc(C)c2)C(C)(C)C)cc1	inactive	
COP(=S)(OC)Oc1ccc([N+](=O)[O-])cc1	inactive	
O=C(O)C(F)(F)C(F)(F)C(F)(F)C(F)(F)C(F)(F)C(F)(F)C(F)(F)F	inactive	
CNC(=O)Oc1cccc(N=CN(C)C)c1	inactive	
